# Assay results as given in the supplement of paper PMC11738630.
# Tested on: Salmonella enterica serovar Typhimurium 14028s
# Test: approximate change in surviving CFU after surface colonization relative to water-only control (log10 CFU/mL change); higher = more surviving bacteria (less inhibition of surface colonization)
# Conditions: not stated (Biolog proprietary concentration), surface: plastic 96-well plate, 20-24 h at 25 °C
smiles,measurement,setting,value
"O=C(O)CC(O)C(=O)O (racemic) [D,L-Malic Acid]",approximate change in surviving CFU (log10),"Biolog plate: PM1, Biolog well: C3",1.05
OC[C@H]1O[C@H](O)[C@H](O)[C@@H](O)[C@@H]1O [a-D-Glucose],approximate change in surviving CFU (log10),"Biolog plate: PM1, Biolog well: C9",2.34
OC[C@H]1O[C@@H](O[C@H]2[C@H](O)[C@@H](O)[C@@H](O)O[C@@H]2CO)[C@H](O)[C@@H](O)[C@H]1O [a-D-Lactose],approximate change in surviving CFU (log10),"Biolog plate: PM1, Biolog well: D9",1.05
O=C(O)C(O)C(O)C(=O)O (stereo not given) [m-Tartaric Acid],approximate change in surviving CFU (log10),"Biolog plate: PM1, Biolog well: E2",1.04
NCC(=O)N[C@@H](CC(=O)O)C(=O)O [Glycyl-L-Aspartic Acid],approximate change in surviving CFU (log10),"Biolog plate: PM1, Biolog well: F1",0.929
O[C@H]1[C@H](O)[C@@H](O)[C@H](O)[C@@H](O)[C@H]1O [myo-Inositol],approximate change in surviving CFU (log10),"Biolog plate: PM1, Biolog well: F3",0.902
COC(=O)C(C)=O [Methyl Pyruvate],approximate change in surviving CFU (log10),"Biolog plate: PM1, Biolog well: G10",0.0644
OCC1(O)OC[C@@H](O)[C@@H](O)[C@H]1O (stereo partly drawn) [D-Psicose],approximate change in surviving CFU (log10),"Biolog plate: PM1, Biolog well: H5",1.35
O=C(O)[C@H]1OC(O)[C@H](O)[C@@H](O)[C@H]1O (stereo partly drawn) [D-Galacturonic Acid],approximate change in surviving CFU (log10),"Biolog plate: PM1, Biolog well: H10",1.09
OC[C@H]1OC(O[C@H]2[C@H](O)[C@@H](O)C(O[C@H]3[C@H](O)[C@@H](O)[C@@H](O)O[C@@H]3CO)O[C@@H]2CO)[C@H](O)[C@@H](O)[C@@H]1O (stereo not given in full) [Dextrin],approximate change in surviving CFU (log10),"Biolog plate: PM2, Biolog well: A6",0.665
O=C(O)[C@H]1O[C@@H](O)[C@H](O)[C@@H](O)[C@H]1O [Pectin],approximate change in surviving CFU (log10),"Biolog plate: PM2, Biolog well: A12",-0.343
CC(=O)N[C@H]1[C@H]([C@H](O)[C@H](O)CO)OC(O)(C(=O)O)C[C@@H]1O (stereo not given in full) [N-Acetyl-Neuraminic Acid],approximate change in surviving CFU (log10),"Biolog plate: PM2, Biolog well: B2",1.09
N#C[C@H](O[C@@H]1O[C@H](CO[C@@H]2O[C@H](CO)[C@@H](O)[C@H](O)[C@H]2O)[C@@H](O)[C@H](O)[C@H]1O)c1ccccc1 [Amygdalin],approximate change in surviving CFU (log10),"Biolog plate: PM2, Biolog well: B4",0.966
CC(O)(CC(=O)O)C(=O)O (stereo not given) [Citramalic Acid],approximate change in surviving CFU (log10),"Biolog plate: PM2, Biolog well: E4",0.687
"O=C1O[C@H](CO)[C@@H](O)[C@H]1O [D-Ribono-1,4-Lactone]",approximate change in surviving CFU (log10),"Biolog plate: PM2, Biolog well: F7",0.944
O=C(O)CCCCCCCCC(=O)O [Sebacic Acid],approximate change in surviving CFU (log10),"Biolog plate: PM2, Biolog well: F8",0.429
NC(=O)CCC(=O)O [Succinamic Acid],approximate change in surviving CFU (log10),"Biolog plate: PM2, Biolog well: F10",0.73
O=C(O)[C@@H](O)[C@H](O)C(=O)O [D-Tartaric Acid],approximate change in surviving CFU (log10),"Biolog plate: PM2, Biolog well: F11",0.944
"CC(=O)C(C)=O [2,3-Butanedione]",approximate change in surviving CFU (log10),"Biolog plate: PM2, Biolog well: H11",-1.61
O=NO [Nitrite],approximate change in surviving CFU (log10),"Biolog plate: PM3, Biolog well: A3",0.966
O=[N+]([O-])O [Nitrate],approximate change in surviving CFU (log10),"Biolog plate: PM3, Biolog well: A4",0.665
NC(N)=O,approximate change in surviving CFU (log10),"Biolog plate: PM3, Biolog well: A5",0.429
NC(=O)NC(N)=O [Biuret],approximate change in surviving CFU (log10),"Biolog plate: PM3, Biolog well: A6",-0.258
NCCCC[C@@H](N)C(=O)O [D-Lysine],approximate change in surviving CFU (log10),"Biolog plate: PM3, Biolog well: C7",-0.107
CC(C)[C@@H](N)C(=O)O [D-Valine],approximate change in surviving CFU (log10),"Biolog plate: PM3, Biolog well: C9",-0.172
NO [Hydroxylamine],approximate change in surviving CFU (log10),"Biolog plate: PM3, Biolog well: D4",-0.687
NCCO [Ethanolamine],approximate change in surviving CFU (log10),"Biolog plate: PM3, Biolog well: D9",-0.408
NCCc1c[nH]cn1 [Histamine],approximate change in surviving CFU (log10),"Biolog plate: PM3, Biolog well: E1",-0.987
Nc1cc[nH]c(=O)n1 [Cytosine],approximate change in surviving CFU (log10),"Biolog plate: PM3, Biolog well: F5",1.14
Nc1nc2c(ncn2[C@@H]2O[C@H](CO)[C@@H](O)[C@H]2O)c(=O)[nH]1 [Guanosine],approximate change in surviving CFU (log10),"Biolog plate: PM3, Biolog well: F7",-0.172
OC[C@H]1O[C@@H](n2cnc3c(O)nc(O)nc32)[C@H](O)[C@@H]1O [Xanthosine],approximate change in surviving CFU (log10),"Biolog plate: PM3, Biolog well: G2",0.751
O=C1NC(=O)C(=O)N1 [Parabanic Acid],approximate change in surviving CFU (log10),"Biolog plate: PM3, Biolog well: G6",-2.58e-05
NCC(=O)N[C@@H](CCC(=O)O)C(=O)O,approximate change in surviving CFU (log10),"Biolog plate: PM3, Biolog well: H10",0.472
O[C@@H]1[C@@H](O)[C@@H](O)CO[C@H]1O [L-Arabinose],approximate change in surviving CFU (log10),"Biolog plate: PM1, Biolog well: A2",0.837
O=C(O)[C@@H](O)[C@@H](O)[C@H](O)[C@@H](O)C(=O)O [D-Saccharic Acid],approximate change in surviving CFU (log10),"Biolog plate: PM1, Biolog well: A4",0.708
OC[C@@H](O)[C@@H](O)[C@H](O)[C@H](O)CO [D-Mannitol],approximate change in surviving CFU (log10),"Biolog plate: PM1, Biolog well: B11",2.19
O=C(CO)[C@@H](O)[C@H](O)[C@H](O)CO [D-Fructose],approximate change in surviving CFU (log10),"Biolog plate: PM1, Biolog well: C7",2.4
OC[C@H]1O[C@@H](O[C@@H]2[C@@H](CO)OC(O)(CO)[C@H]2O)[C@H](O)[C@@H](O)[C@H]1O (mixture of isomers) [Lactulose],approximate change in surviving CFU (log10),"Biolog plate: PM1, Biolog well: D10",1.05
O=P(O)(O)O[C@H]1O[C@H](CO)[C@@H](O)[C@H](O)[C@H]1O [D-Glucose-1-Phosphate],approximate change in surviving CFU (log10),"Biolog plate: PM1, Biolog well: E3",1.4
O=C(O)/C=C/C(=O)O [Fumaric Acid],approximate change in surviving CFU (log10),"Biolog plate: PM1, Biolog well: F5",0.88
O=C(O)[C@@H](O)[C@H](O)[C@H](O)[C@@H](O)C(=O)O [Mucic Acid],approximate change in surviving CFU (log10),"Biolog plate: PM1, Biolog well: F8",1.38
O=C(O)CC(CC(=O)O)C(=O)O [Tricarballylic Acid],approximate change in surviving CFU (log10),"Biolog plate: PM1, Biolog well: G2",1.05
CC(=O)CC(=O)O [Acetoacetic Acid],approximate change in surviving CFU (log10),"Biolog plate: PM1, Biolog well: G7",0.172
O=C[C@H](O)[C@H](O)[C@@H](O)CO [L-Lyxose],approximate change in surviving CFU (log10),"Biolog plate: PM1, Biolog well: H6",-0.987
NCCO [2-Aminoethanol],approximate change in surviving CFU (log10),"Biolog plate: PM1, Biolog well: H12",0.365
